Assay outcomes (PubChem BioAssay)
SENP8 block-1: blocks the human protease SENP8; purified SENP8, Z-RLRGG-aminoluciferin cleavage, luminescence; inhibition, % at 10 µM; hit rate 1.2% among 330,000; in the data active means inhibition above about 50%
PPC-1+TRAIL kill: kills PPC-1 cancer cells in the presence of TRAIL; PPC-1 cells + TRAIL, ATPLite viability luminescence; hit rate 0.41% among 220,000; cell killing (% activity), % at 4 µM or 5 µM; AID 1443;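 active means cell killing above 50% in the first pass at 4 µM, then a duplicate retest at 5 µM averaging 50% or more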
SENP8 block-2: SENP8 (human) protease inhibition. Q96LD8. recombinant SENP8, Nedd8 substrate fluorescence. inhibition, % at 20 µM. hit rate 0.64% among 360,000. AID 602440; in the data active means inhibition mostly above about 40%, no sharp cut-off; inactive means mostly below about 27%
C8 TRAIL sens: caspase-8 TRAIL sensitization; NB7+C8 cells + TRAIL, ATPlite viability luminescence; inhibition (viability loss, TRAIL sensitization), % at 10 µM; hit rate 1% among 360,000;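 active means compounds causing at least 50% loss of cell viability in the single-dose screen, relative to plate controls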
SENP6 block: SENP6 protease inhibition | Recombinant SENP6 catalytic domain, aminoluciferin luminescence | inhibition, % at 10 µM | Q9GZR1 | AID 2599 | hit rate 1.8% among 330,000;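 active means inhibition above about 50% at the single tested dose, limit read from the data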
SENP7 block: SENP7 protease inhibition; AID 434973; inhibition, % at 5 µM; hit rate 1.5% among 330,000; Q9BQF6; recombinant SENP7, Z-RLRGG-aminoluciferin luminescence, 40 min;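 active means inhibition above about 50% at the single test dose, limit read from the data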
Target sequence (Q9BQF6 706-1050 limits assumed): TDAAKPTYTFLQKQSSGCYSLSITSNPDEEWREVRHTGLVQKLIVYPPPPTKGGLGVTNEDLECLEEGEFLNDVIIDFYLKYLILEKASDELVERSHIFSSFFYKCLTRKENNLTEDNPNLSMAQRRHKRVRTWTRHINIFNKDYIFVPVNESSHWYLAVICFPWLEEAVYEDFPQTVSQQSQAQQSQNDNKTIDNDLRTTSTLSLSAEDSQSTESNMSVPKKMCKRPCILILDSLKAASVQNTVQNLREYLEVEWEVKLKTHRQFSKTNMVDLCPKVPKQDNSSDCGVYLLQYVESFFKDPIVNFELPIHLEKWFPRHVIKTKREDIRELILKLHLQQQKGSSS
SENP8 conf: confirmation of human SENP8 protease inhibitors. shares compounds with SENP7 block. Recombinant SENP8, Z-RLRGG-aminoluciferin luminescence, 60 min. inhibition, % at 12.5 µM. hit rate 40% among 6,200. AID 488912;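 active means mean inhibition across replicates above about 50%, limit read from the data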
SENP6 confirm: confirmation of human SENP6 protease inhibitors | shares compounds with SENP7 block | hit rate 58% among 6,200 | recombinant SENP6, Z-RLRGG-aminoluciferin luminescence | inhibition, % at 12.5 µM
SENP7 confirm: human SENP7 inhibition, confirmed | hit rate 69% among 6,200 | recombinant SENP7, Z-RLRGG-aminoluciferin luminescence, 40 min | shares compounds with SENP7 block | inhibition, % at 12.5 µM
Casp3 select: selectivity test for SENP inhibitors: human caspase-3 inhibition. shares compounds with SENP7 block. purified caspase-3, Z-DEVD-aminoluciferin luminescence, 60 min. inhibition, % at 12.5 µM. hit rate 60% among 6,200. AID 488918;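 active means mean inhibition above about 50%, limit read from the data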
Luc interf: counter-screen for SENP inhibitors: luminescence interference; inhibition, % at 12.5 µM; Pre-incubated SENP8/Z-RLRGG-aminoluciferin, luciferase luminescence interference; shares compounds with SENP7 block; hit rate 39% among 6,200; AID 488919;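 active means mean inhibition above about 50% when retested at one dose, limit read from the data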
Each line names hits and unclear results; the compound was inactive in the other large screens (follow-up assays come after a bar, where shown). A selection: hits, their analogues and other compounds. The true share with any hit is near 3%.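 How the source made its calls, unless noted: active means mean inhibition above about 50% in the one-dose retest (limit read from the data); inactive means the rest.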

Cc1ccc(Cn2ccc(-c3cnc(-c4ccccc4)s3)n2)cc1	SENP6 block 51.4 | SENP8 conf inactive | SENP6 confirm inactive | SENP7 confirm inactive | Casp3 select inactive | Luc interf inactive
O=C(Nc1cccc(Br)c1)c1cc2ccccc2o1	SENP8 block-1 89, SENP6 block 94 | SENP8 conf 94 | SENP6 confirm 94 | SENP7 confirm 101 | Casp3 select 82 | Luc interf 88
NC(=O)CSc1oc(-c2ccco2)nc1S(=O)(=O)c1ccc(F)cc1	none (no result: PPC-1+TRAIL kill)
Nc1nonc1N/N=C/c1c(O)ccc2ccccc12	none
COc1cccc(Nc2nc(-c3sc(NC(=O)c4ccccc4)nc3C)cs2)c1	SENP6 block 59 | SENP8 conf inactive | SENP6 confirm inactive | SENP7 confirm inactive | Casp3 select inactive | Luc interf inactive
O=C(CSCSCC(=O)Nc1ccc2c(c1)OCO2)Nc1ccc2c(c1)OCO2	none
COc1ccc(CN2C(=O)CCCC2(C)c2nc3ccccc3[nH]2)cc1 (stereo not drawn)	none (no result: SENP8 block-1, PPC-1+TRAIL kill, SENP6 block, SENP7 block)
COc1ccc(OC)c(N2C(=O)CC(NNC(=O)c3ccc4c(c3)OCO4)C2=O)c1 (stereo not drawn)	none (no result: PPC-1+TRAIL kill)
O=C(Nc1ccc2ccccc2c1)c1ccccc1O	SENP8 block-1 96, C8 TRAIL sens 72, SENP6 block 99, SENP7 block 96 (no result: PPC-1+TRAIL kill) | SENP8 conf 94 | SENP6 confirm 96 | SENP7 confirm 102 | Casp3 select 92 | Luc interf 64
COc1ccc(-n2nc3ccc(N)cc3n2)cc1Cl	SENP8 block-1 88, SENP6 block 86, SENP7 block 59 (no result: PPC-1+TRAIL kill) | SENP8 conf inactive | SENP6 confirm 81 | SENP7 confirm 95 | Casp3 select 57 | Luc interf inactive
CCCc1ccc(C(O)c2ncc(-c3ccccc3F)[nH]2)cc1 (stereo not drawn)	none (no result: SENP8 block-1, PPC-1+TRAIL kill, SENP6 block, SENP7 block)
O=[N+]([O-])c1ccc2c(c1)nnn2-c1ccccc1	none (no result: PPC-1+TRAIL kill)
NC(=O)c1cccc(-c2noc(-c3ccccc3F)n2)c1	SENP8 block-1 56, SENP6 block 74, SENP7 block 57 (no result: PPC-1+TRAIL kill) | SENP8 conf inactive | SENP6 confirm 52 | SENP7 confirm 81 | Casp3 select 66 | Luc interf inactive
O=C(O)c1cccc2c1C(=O)c1ccc(N3CCN(Cc4ccc5c(c4)OCO5)CC3)cc1S2(=O)=O	none (no result: SENP8 block-1, PPC-1+TRAIL kill, SENP6 block, SENP7 block)
O=c1nc(N/N=C/C=C/c2ccccc2)cn[nH]1	SENP7 block 53 | SENP8 conf inactive | SENP6 confirm inactive | SENP7 confirm inactive | Casp3 select inactive | Luc interf inactive
CCOc1ccc(-n2cc(-c3ccc(OC)c(OC)c3)[nH]c2=S)cc1	SENP8 block-1 53, SENP6 block 73 | SENP8 conf inactive | SENP6 confirm inactive | SENP7 confirm inactive | Casp3 select inactive | Luc interf inactive
Cc1cccc(NC(=O)c2n[nH]c([N+](=O)[O-])c2Br)c1C	SENP8 block-1 94, SENP6 block 97, SENP7 block 85 | SENP8 conf 94 | SENP6 confirm 97 | SENP7 confirm 102 | Casp3 select 96 | Luc interf 95
COc1ccc(-c2cn3c(C)c(C(=O)N4CCCc5ccccc54)sc3n2)cc1	none (no result: PPC-1+TRAIL kill)
COc1ccccc1C(=O)NC1CCN(C(=O)Nc2ccc(C)cc2)CC1	none (no result: PPC-1+TRAIL kill)
Cc1ccnc(NC(=O)c2ccc(Br)s2)c1	SENP8 block-1 82, C8 TRAIL sens 55, SENP6 block 88, SENP7 block 92 (no result: PPC-1+TRAIL kill) | SENP8 conf 86 | SENP6 confirm 87 | SENP7 confirm 98 | Casp3 select 91 | Luc interf 88
